PubChem BioAssay AID1159580 (chemical genetic matrix, 2015)
Several values for one entry are separate records, joined by “and”; a condition that tells them apart may be missing. Identical values can stand only once. Screen size: about 5,500 compounds; about 2,000 (36%) were called active. Roughly 18% stayed inconclusive and do not appear here. Cut-off read from the data, not from the text of the source: active = normalized growth mostly below about 0.91 (no sharp cut-off); inconclusive = no clear call, values can overlap the other calls; inactive = mostly above about 0.92. The list shows a part of the results.

Experiment: chemical genetic growth profiling, strain panel (AID 1159580);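 note: tested at 20 µM; growth read once vehicle control cultures reached saturation at 30 °C; 1 = growth at the plate median or of vehicle wells; lower values mean less growth of the strain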
Conditions: S. cerevisiae deletion strains, growth OD

Measured: normalized growth

CC(C)(C)NCC(O)c1ccc(O)c(CO)c1 (stereo not given)
inactive: locus YAL013W, strain DEP1, hits give low values 1 and 1.04 | locus YAL021C, strain ccr4, hits give low values 1.02 | locus YAL026C, strain drs2, hits give low values 1.02 | locus YAL030W, strain snc1, hits give low values 1.02 | locus YAL040C, strain CLN3, hits give low values 0.991 and 1.01 | locus YBL061C, strain skt5, hits give low values 1.02 | locus YBR009C, strain hhf1, hits give low values 0.998 | locus YBR021W, strain FUR4, hits give low values 1.01 | locus YBR023C, strain chs3, hits give low values 1.01 | locus YBR171W, strain sec66, hits give low values 1.02 | locus YBR229C, strain ROT2, hits give low values 1 | locus YBR231C, strain swc5, hits give low values 1.01 | locus YBR279W, strain paf1, hits give low values 1.01 | locus YCL011C, strain gbp2, hits give low values 0.998 | locus YCL016C, strain dcc1, hits give low values 1.02 | locus YCL029C, strain bik1, hits give low values 1.01 | locus YCL061C, strain MRC1 (second series), hits give low values 1 and 1.01 | locus YCL061C, strain MRC1, hits give low values 1 | locus YCL069W, strain vba3, hits give low values 1.02 | locus YCR088W, strain abp1, hits give low values 1.01 | locus YDL005C, strain med2, hits give low values 1.01 | locus YDL035C, strain GPR1, hits give low values 1.04 | locus YDL040C, strain nat1, hits give low values 1 | locus YDL074C, strain BRE1, hits give low values 1.06 | locus YDL101C, strain DUN1, hits give low values 1.01 | locus YDL134C, strain PPH21, hits give low values 1 | locus YDL185W, strain tfp1, hits give low values 1.02 | locus YDL192W, strain arf1, hits give low values 1.02 | locus YDR001C, strain nth1, hits give low values 1.01 | locus YDR069C, strain doa4, hits give low values 0.998 | locus YDR101C, strain arx1, hits give low values 0.972 | locus YDR137W, strain rgp1, hits give low values 1.01 | locus YDR150W, strain NUM1, hits give low values 1.01 | locus YDR159W, strain sac3, hits give low values 0.99 | locus YDR162C, strain NBP2, hits give low values 1.03 | locus YDR195W, strain ref2 0.99 | locus YDR297W, strain sur2, hits give low values 1.01 | locus YDR318W, strain mcm21, hits give low values 1.02 | locus YDR334W, strain swr1, hits give low values 0.995 | locus YDR335W, strain msn5, hits give low values 1.02 | locus YDR363W, strain ESC2, hits give low values 1.03 | locus YDR388W, hits give low values 1.02 | locus YDR392W, strain spt3, hits give low values 0.981 | locus YDR502C, strain sam2, hits give low values 1.02 | locus YEL003W, strain gim4, hits give low values 1.01 | locus YEL037C, strain rad23, hits give low values 1.01 | locus YEL061C, strain CIN8 (second series), hits give low values 1 | locus YEL061C, strain CIN8, hits give low values 1.01 | locus YER002W, strain NOP16, hits give low values 0.988 and 1.03 | locus YER015W, strain faa2, hits give low values 1.02 | locus YER016W, strain bim1, hits give low values 1.03 | locus YER110C, hits give low values 1.02 | locus YER111C, strain swi4, hits give low values 1.01 | locus YER155C, strain BEM2 (second series), hits give low values 0.982 | locus YER155C, strain BEM2, hits give low values 1.01 | locus YER167W, strain BCK2, hits give low values 1.02 | locus YFR010W, strain ubp6, hits give low values 1.01 | locus YGL078C, strain dbp3, hits give low values 1.03 | locus YGL086W, strain mad1, hits give low values 1.01 | locus YGL167C, strain pmr1, hits give low values 1.02 | locus YGL173C, strain kem1, hits give low values 1.01 | locus YGL227W, strain vid30, hits give low values 0.989 | locus YGL240W, strain doc1, hits give low values 1.02 | locus YGL248W, strain PDE1, hits give low values 0.998 | locus YGL253W, strain hxk2, hits give low values 1.01 | locus YGR078C, strain PAC10, hits give low values 1.02 | locus YGR135W, strain pre9, hits give low values 1.06 | locus YGR229C, strain SMI1, hits give low values 1.02 and 1.05 | locus YGR252W, strain gcn5, hits give low values 1.12 | locus YHR013C, strain ard1, hits give low values 1.01 | locus YHR027C, strain rpn1, hits give low values 1.01 | locus YHR030C, strain SLT2, hits give low values 1.01 and 1.03 | locus YHR079C, strain IRE1 (second series), hits give low values 1.01 | locus YHR079C, strain IRE1, hits give low values 1.03 | locus YHR094C, strain hxt1, hits give low values 1.02 | locus YHR129C, strain ARP1, hits give low values 1.02 | locus YHR142W, strain chs7, hits give low values 1 | locus YHR200W, strain rpn10, hits give low values 1.02 | locus YIL066C, strain RNR3, hits give low values 1.01 | locus YIL073C, strain SPO22, hits give low values 1.1 | locus YIL125W, strain kgd1, hits give low values 1.01 | locus YIR030C, strain dcg1, hits give low values 1.02 | locus YJL092W, strain hpr5, hits give low values 1.01 | locus YJL095W, strain BCK1 (second series), hits give low values 1.03 | locus YJL095W, strain BCK1, hits give low values 1.01 and 1.03 | locus YJL115W, strain asf1, hits give low values 1.04 | locus YJL129C, strain trk1, hits give low values 1 | locus YJL134W, strain LCB3, hits give low values 1.02 | locus YJL154C, strain vps35, hits give low values 1.02 | locus YJL164C, strain tpk1, hits give low values 1 | locus YJL166W, strain qcr8, hits give low values 0.999 | locus YJL168C, strain set2, hits give low values 1.01 | locus YJL187C, strain SWE1 (second series), hits give low values 0.996 | locus YJR043C, strain POL32, hits give low values 1.03 | locus YJR066W, strain TOR1, hits give low values 0.979
